RECQ1 inh-1 = blocks DNA unwinding by human RECQ1 | P46063 | Potency, µM (top dose mostly 57.3 µM), without a hit: top-dose activity, negative = inhibition, most hits filed as inhibitors | AID 2549 | RECQ1 DNA unwinding, red fluorescence kinetic read | 0.54% of 240,000 active;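 also: plate controls were vehicle for no effect and no enzyme for full effect; nearly all actives have a fitted effect of over 30% in size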
Target sequence (P46063 whole entry, looked up): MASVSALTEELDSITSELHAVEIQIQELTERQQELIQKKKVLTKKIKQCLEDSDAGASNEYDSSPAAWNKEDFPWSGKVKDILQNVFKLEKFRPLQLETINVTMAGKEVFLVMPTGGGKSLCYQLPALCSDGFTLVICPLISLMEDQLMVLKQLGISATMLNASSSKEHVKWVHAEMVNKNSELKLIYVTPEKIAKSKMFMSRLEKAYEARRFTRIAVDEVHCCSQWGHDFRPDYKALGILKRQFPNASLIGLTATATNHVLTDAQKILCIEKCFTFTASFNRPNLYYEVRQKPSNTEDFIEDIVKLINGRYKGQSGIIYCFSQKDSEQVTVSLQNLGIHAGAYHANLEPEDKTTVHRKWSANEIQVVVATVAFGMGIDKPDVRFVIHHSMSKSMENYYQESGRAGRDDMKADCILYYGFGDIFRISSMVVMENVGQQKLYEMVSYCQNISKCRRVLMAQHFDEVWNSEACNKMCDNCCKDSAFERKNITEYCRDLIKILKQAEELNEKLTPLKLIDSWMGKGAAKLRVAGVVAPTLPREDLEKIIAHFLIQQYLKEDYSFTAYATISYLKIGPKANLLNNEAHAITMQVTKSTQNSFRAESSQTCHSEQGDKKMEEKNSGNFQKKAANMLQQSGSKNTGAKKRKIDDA
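50 nM RECQ1T1 preincubated 15 min with compound in Tris pH 8.0 buffer with MgCl2, DTT, Tween-20 and 2.5 ug/ml poly(dI-dC); started with 200 nM TAMRA/BHQ-2 forked duplex and 2 mM ATP. Unwinding read as fluorescence (525/598 nm), two reads 2 h apart.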
APE1 inh = blocks human APE1 abasic DNA cleavage | recombinant APE1, TAMRA/BHQ-2 abasic DNA cleavage fluorescence | Potency, µM (top dose mostly 65.8 µM), without a hit: at the highest dose activity change, negative = inhibition, usual class: inhibitors | 0.35% of 350,000 active | AID 2517;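 also: plate controls were vehicle for no effect and reference inhibitor for full effect; nearly all actives have a fitted effect of over 55% in size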
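Compound pre-exposure to 0.75 nM APE1, 15 min at ambient temperature. Reaction initiated with 50 nM TAMRA/BHQ-2 THF substrate, read immediately in kinetic mode, 525 nm excitation, 598 nm emission.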
L3MBTL1 inh-1 = L3MBTL1 (human) inhibition; 0.66% of 230,000 active; Q9Y468; AlphaScreen L3MBTL1–H3K9me1 peptide binding; Potency, µM (highest dose often 57.1 µM), for inactives: at the top dose activity, negative = inhibition, actives largely listed as inhibitors; also: % is scaled to controls: 0 for no effect and ±100 for the full control effect; nearly all actives have a fitted effect of over 60% in size
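AlphaScreen assay: L3MBTL1 (50 nM final) was preincubated 30 min at room temperature with biotinylated H3(1-15)K9me1 peptide (75 nM final), then 30 min with library compounds; streptavidin donor and nickel chelate acceptor beads (10 ug/mL final) added, 30 min dark.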
JMJD2E inh = inhibitors of human JMJD2E histone demethylase; B2RXH2; JMJD2E catalytic domain, FDH-coupled NADH fluorescence (FDH is formaldehyde dehydrogenase); Potency, µM (top dose mostly 57.1 µM), for the others: at the top dose activity change, negative = inhibition, most hits filed as inhibitors; 1.6% of 230,000 active; active = well fitted inhibition curve with a large enough effect, not every such curve was filed as active; inconclusive = small, poorly fitted or top-dose-only effect, or another doubt; inactive = no such curve, though single readings can be large or run the other way;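 also: 0% = wells with enzyme and -100% = buffer wells without enzyme; nearly all actives have a fitted effect of over 50% in size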
BLM inh = blocks DNA unwinding by human BLM helicase; P54132; recombinant BLM DNA unwinding, fluorescence dequenching; Potency, µM (series often up to 56.1 µM), inactives show top-dose activity change, negative = inhibition, usual class: inhibitors; 0.2% of 350,000 active; AID 2528;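 also: plate controls were vehicle for no effect and no enzyme for full effect; nearly all actives have a fitted effect of over 35% in size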
RECQ1 conf = confirmation of human RECQ1 helicase inhibitors; 28% of 610 active; shares compounds with RECQ1 inh-1; RECQ1 helicase DNA unwinding, fluorescence; AID 2708; Potency, µM (top dose mostly 229 µM), inactives show at the top dose activity change, negative = inhibition, usual class: inhibitors; also: % is scaled to controls: 0 for no effect and ±100 for the full control effect; nearly all actives have a fitted effect of over 45% in size
ADP FP counter = displaces ADP in a fluorescence polarization counter-screen for RECQ1 hits. shares compounds with RECQ1 inh-1. ADP fluorescence polarization displacement counterscreen. Potency, µM (titrated, usually from 228 µM), without a hit: at the top dose activity change, negative = inhibition, usual class: inhibitors. 27% of 530 active. AID 2711; also: % is scaled to controls: 0 for no effect and ±100 for the full control effect; nearly all actives have a fitted effect of over 45% in size
RECQ1 inh-2 = blocks human RECQ1 DNA unwinding. shares compounds with RECQ1 inh-1. recombinant RECQ1 DNA unwinding, red fluorescence. Potency, µM (highest dose often 119 µM), inactives show at the top dose activity, negative = inhibition, most hits filed as inhibitors. 15% of 1,100 active; also: % is scaled to controls: 0 for no effect and ±100 for the full control effect; nearly all actives have a fitted effect of over 50% in size
L3MBTL1 inh-2 = validation of human L3MBTL1 methyl-lysine binding inhibitors; shares compounds with L3MBTL1 inh-1; L3MBTL1 methyl-lysine binding inhibition, biochemical qHTS; Potency, µM, actives largely listed as inhibitors; 91% of 500 active; AID 540279; also: nearly all actives have a fitted effect of over 70% in size
L3MBTL1 ctr = interferes with AlphaScreen signal in L3MBTL1 counterscreen | shares compounds with L3MBTL1 inh-1 | AlphaScreen counterscreen, signal inhibition | Potency, µM (top dose mostly 57.1 µM), inactives show at the top dose activity change, negative = inhibition, actives largely listed as inhibitors | 500 tested, under 10 active; also: 0% is about no effect
* marks the source's active call; other numbers are inactive results; i = inactive; ? = inconclusive; / = not tested or not shown; ! = repeats disagree; [ ] = another dose, or the depositor's remark. Many of the other results were omitted from the sample, so hits are more common in it than they were. Unless noted, calls follow the shape of the dose curve; as a rule, active = well fitted curve in the direction sought with a large enough effect; inconclusive = small, poorly fitted or top-dose-only effect, or another doubt; inactive = no such curve, though single readings can be large; an effect the other way counts as inactive or inconclusive. Potency is read from the fitted curve at half-maximal effect.

SMILES | RECQ1 inh-1 | APE1 inh | L3MBTL1 inh-1 | JMJD2E inh | BLM inh | RECQ1 inh-2 | L3MBTL1 inh-2 | L3MBTL1 ctr | others
NC(=S)NN=C1c2cc(OCCN3CCOCC3)ccc2-c2ccc(OCCN3CCOCC3)cc21 | / | -36% | / | / | 57% | / | / | /
Cc1ccc(C(CCN(Cc2ccccc2)C(=O)c2ccco2)c2ccco2)cc1 (centres undefined) | 20µM* | -12% | 25µM* | -12% | ? | ? | 21* | -3% | RECQ1 conf=50µM*;ADP FP counter=24%[91.9 µM]
Cc1cc2c(c(=O)o1)C(c1ccc([N+](=O)[O-])o1)C(C#N)=C(N)O2 (centres undefined) | 22µM* | 8.9µM* | 32µM* | ? | -1% | -19% | ? | 9%
O=C(O)c1cc(-c2ccco2)nc2ccc(Br)cc12 | 3.2µM*! | 13µM* | 4.5µM* | ? | -12% | ? | 2.4* | 1% | RECQ1 conf=45µM*;ADP FP counter=?
COc1cccc(=O)c2c(C)n(-c3ccc(C(=O)O)cc3)c(C)c12 | ? | ? | 25µM* | ? | 2% | ? | 21* | -15%
O=[N+]([O-])c1cc(F)c2cccnc2c1O | ? | -5% | 13µM* | 87% | ? | 20% | 6* | -60%
CC(=O)c1c(COC(=O)c2ccncc2)nc2ccccc2[n+]1[O-] | 5% | 4% | 35µM* | 2% | -2% | / | ? | -1%
Clc1ccc(-c2nnc3n2CCCCS3)cc1 | -4% | 1% | 7% | 2% | 1% | / | / | /
CCN(CC)S(=O)(=O)c1ccc(N2CCOCC2)c(NC(=O)c2c3c(nc4ccccc24)CCC3)c1 | 16µM* | ? | 28µM* | 5% | -19% | ? | 8.4* | 0%
COCCn1c(C)cc(C(=O)COC(=O)c2cc3c(s2)CCC3)c1C | ? | 13µM* | 10µM* | ? | -25% | ? | 6.7* | ?
O=C1Nc2c(Br)cc(Br)c3cccc1c23 | -2% | -3% | -17% | -6% | -3% | / | / | /
NN1C(=O)c2cccc3c(C(=O)O)ccc(c23)C1=O | -6% | -7% | 2% | -1% | 5% | / | / | /
C=CCn1c(C)cc(C(=O)Cn2ncc(Cl)c(Cl)c2=O)c1C | 10µM* | ? | 14µM* | -2% | -24% | -22% | ? | 0%
COc1ccc2c(COC(=O)CC3Sc4ccccc4NC3=O)cc(=O)oc2c1 (centres undefined) | 10% | 6% | ? | -1% | -19% | / | / | /
COc1ccc(NC(=O)CSc2ccc3nnc(CCNC(=O)c4ccccc4)n3n2)cc1 | / | 30% | / | / | -3% | / | / | /
O=C(/C=C/c1ccco1)N(c1ccccn1)c1ccccn1 | ? | ? | 4µM* | ? | ? | 45µM* | 2.7* | -2%
COc1ccc(Sc2ccc(/C=C3\C(=O)NN(c4ccccc4)C3=O)o2)cc1 | 10µM* | -7% | 28µM* | -12% | -21% | / | 21* | ? | RECQ1 conf=-14%[114 µM]
N[C@@H](CO)c1nnc([C@H](CC(=O)O)NC(=O)C2CCNCC2)o1 | 2% | 3% | 23% | -21% | -1% | / | / | / | RECQ1 conf=-2%;ADP FP counter=6%
O=C(/C=C/c1ccco1)NCC1OCCc2ccccc21 (centres undefined) | ? | ? | 22µM* | ? | ? | 6.3µM* | 6* | 1%
Nc1cc(=O)[nH]c(SCC(=O)Nc2ccc3c(c2)CCC3)n1 | ? | ? | -17% | -12% | -6% | -12% | / | /
COC(=O)CCC(=O)OC1(C)C(=O)C2=CN(CCCCO)C(c3ccc(OC)cc3)=CC2=C(Br)C1=O (centres undefined) | -7%[11.5 µM] | 8% | -18% | -9%[11.4 µM] | -17% | / | / | /
CCOC(=O)c1cccc(NC(=O)N[C@@H](C)C(=O)OC)c1 | i | -9% | 4% | -4% | -1% | / | / | /
COc1cc(OC)cc(C(=O)N/N=C/c2ccc(OC)c(COc3ccc4ccccc4c3)c2)c1 | -9% | -4% | -4% | ? | 1% | / | / | /
Cc1cc(C)c(S(=O)(=O)NCC23C=CC(O2)C2C(=O)N(c4ccccc4)C(=O)C23)c(C)c1 (centres undefined) | 11µM* | 21% | 1% | 11% | -17% | -4% | / | /
O=C(O)CC/C(=C\c1cccc(NC(=O)c2ccccc2Cl)c1)c1nc2ccccc2s1 | ? | ? | 35µM* | ? | -18% | ? | ? | -3%
SMILES | RECQ1 inh-1 | APE1 inh | L3MBTL1 inh-1 | JMJD2E inh | BLM inh | RECQ1 inh-2 | L3MBTL1 inh-2 | L3MBTL1 ctr | others
CCN1CCN(C(=O)c2cc3cc([N+](=O)[O-])ccc3oc2=O)CC1 | -5% | 2% | 1% | 1% | 0% | / | / | /
Cc1cc2cc(CNS(=O)(=O)c3ccccc3)ccc2n1C | ? | 6% | / | -18% | -12% | ? | / | /
COCCCNC(=O)CCc1ccccc1 | i | 9% | 8% | ? | -1% | / | / | /
C/C(=N\Nc1ccc(Cl)c(C(=O)O)c1)c1ccc(N2CCOCC2)cc1 | / | 3% | / | / | 0% | / | / | /
O=C(O)C(C(=O)/C=C/c1ccco1)=C1SCCS1 | ? | 25µM* | ? | -23% | -14% | ? | / | /
N=C1/C(=C/c2ccco2)C(=O)N=C2SC(CC(=O)N3CCCC3)=NN12 | / | -27% | / | / | -27% | / | / | /
CCCCC/C=C\C=C\[C@@H](O)CCCCCCCC(=O)O | -2% | 20% | / | 3% | 4% | / | / | /
COC(=O)c1ccccc1NC(=O)CCS(=O)(=O)c1ccc(Br)cc1 | 32µM* | ? | 8.9µM* | ? | 2% | ? | 2.7* | 4%
C=CCn1c(COc2ccccc2)nnc1SCC(=O)N/N=C/c1ccc(C)cc1 | -2% | -6% | -10% | 1% | -1% | / | / | /
